# Experimental data as given in PubChem BioAssay.
# Values joined by “and” are separate entries in the source; they are usually repeats but may differ in a detail not shown here. Equal entries are not always repeated. Active and inactive are the calls of the source.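 The calls were made as follows, unless noted: active = compounds whose cell count with miR-34 switched on is under 0.7 times the count with it off; inactive = the rest.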
# Columns and labels:
# [1] = liver-stage malaria parasite growth inhibition, primary screen, cell-based, HepG2, luciferase luminescence, HepG2 viability (AID 624349; in the data active = parasite load remaining mostly below about 12%, no sharp cut-off; inactive = mostly above about 10%;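 also: 100% = mean of DMSO negative control wells on the same plate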); settings: P. berghei liver stage in HepG2, luciferase luminescence, concentration not given here; parasite load remaining: stronger effect = lower value; viability: measured here: HepG2 viability without parasites
# [2] = stimulators of nuclear beta-catenin in C2C12, primary screen, imaging, WNT3A-conditioned medium, mouse C2C12, NPC library (AID 1117326; in the data active = nuclear beta-catenin stimulation mostly above about 4.2%, no sharp cut-off; inactive = mostly below about 10%); settings: stronger effect = higher value
# [3] = stimulators of insulin release from INS-1E, primary screen, cell-based, 5 mM glucose, NPC library (AID 1117329;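 active = compound raises insulin release from rat beta cells at 5 mM glucose, no numeric limit stated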); settings: rat INS-1E insulin secretion, at 10 µM, stronger effect = higher value
# [4] = growth inhibition of GSK3B-pretreated HCT116 cells – cell-based, CellTiter-Glo, 0.2 to 20 µM (AID 1117336;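 active = compounds lowering colon cancer cell viability after pretreatment blocking the GSK3B kinase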); settings: HCT116 viability after GSK3B inhibitor, at 20 µM, stronger effect = higher value
# [5] = inhibition of endothelial tube formation, primary screen, imaging, VEGF stimulated, CD31 staining, tube area, NPC library (AID 1117340;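 active = compound that reduces growth-factor-driven endothelial tube area in a mixed cell culture, no cutoff stated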); settings: VEGF-stimulated ADSC/ECFC co-culture, at 10 µM, stronger effect = higher value
# [6] = glucagon-like peptide 1 release enhancers, primary assay, NCI-H716 cell line, NPC library (AID 1117341;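 active = compound raises GLP1 secretion from the human gut endocrine cells, with no numeric limit stated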); settings: NCI-H716 cells, at 10 µM, stronger effect = higher value
# [7] = HCT116 colon cancer cell growth inhibition, primary screen, CellTiter-Glo luminescence, NPC library (AID 1117342;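 active = compounds that lower survival of HCT116 colon cancer cells in the luminescence readout, no numeric limit stated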); settings: at 20 µM (top of the series)
# [8] = CellTiter-Glo luminescent readout of SW480 viability loss, NPC library primary (AID 1117343;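 active = compounds that lower viability of the colon cancer cells in the luminescence readout, with no numeric limit stated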); settings: CellTiter-Glo luminescence; at 20 µM (top of the series) unless noted
# [9] = decreased DLD-1 cellular survival, CellTiter-Glo luminescent readout, NPC compound collection, primary HTS (AID 1117346;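 active = compounds that lower survival of DLD-1 colon cancer cells in the luminescence readout, no cutoff given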); settings: DLD-1 viability, CellTiter-Glo luminescence; at 20 µM (top of the series)
# [10] = differential killing of epithelial or mesenchymal cells, primary screen, imaging, PC-3E GFP, TEM4-18 mCherry, co-culture (AID 1345086;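 active = compounds killing one labelled cell type while sparing the other, by normalised counts and ratio limits, not self-fluorescent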;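 as to all read-outs here: cells exposed to compound for 72 h before imaging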;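 as to red/green cell ratio (normalised): normalised mesenchymal count divided by normalised epithelial count so high means epithelial killing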); settings: imaging cell counts, at 1 µM; for red/green cell ratio (normalised): actives lie on both sides, counts scaled to control wells, 1 = unselective
# [11] = sensitizers of A549 cells to miR-34 induction, primary screen, imaging, A549 dox-inducible miR-34, nuclei and caspase counts (AID 1347080); settings: A549 miR-34 inducible, Hoechst nuclei count, 48 h
# [12] = survival rescue of mitochondrial mutant cells in low glucose, primary screen, MELAS cybrids, Rieske KO mouse fibroblasts, CellTiter-Glo (AID 1508586;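 active = mean z-score across replicates of 1.96 or higher in either the MELAS or the Rieske mutant cell line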;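 also: z relative to plate mean and SD of compound and empty wells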)
# [13] = target: NAD(+) hydrolase SARM1 (Homo sapiens) (UniProt Q6SZW1); test: SARM1 TIR NADase inhibitors, cell lysate, NAD-Glo luminescence (AID 1508614;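 active = compound whose remaining NAD level is above about 45 nM, limit read from the data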;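 also: higher remaining NAD means stronger inhibition of SARM1 NADase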); settings: SAM-TIR HEK293T lysate NADase, at 1 µM, stronger effect = higher value
# Sequence of NAD(+) hydrolase SARM1 (Homo sapiens) (Q6SZW1 whole entry, looked up): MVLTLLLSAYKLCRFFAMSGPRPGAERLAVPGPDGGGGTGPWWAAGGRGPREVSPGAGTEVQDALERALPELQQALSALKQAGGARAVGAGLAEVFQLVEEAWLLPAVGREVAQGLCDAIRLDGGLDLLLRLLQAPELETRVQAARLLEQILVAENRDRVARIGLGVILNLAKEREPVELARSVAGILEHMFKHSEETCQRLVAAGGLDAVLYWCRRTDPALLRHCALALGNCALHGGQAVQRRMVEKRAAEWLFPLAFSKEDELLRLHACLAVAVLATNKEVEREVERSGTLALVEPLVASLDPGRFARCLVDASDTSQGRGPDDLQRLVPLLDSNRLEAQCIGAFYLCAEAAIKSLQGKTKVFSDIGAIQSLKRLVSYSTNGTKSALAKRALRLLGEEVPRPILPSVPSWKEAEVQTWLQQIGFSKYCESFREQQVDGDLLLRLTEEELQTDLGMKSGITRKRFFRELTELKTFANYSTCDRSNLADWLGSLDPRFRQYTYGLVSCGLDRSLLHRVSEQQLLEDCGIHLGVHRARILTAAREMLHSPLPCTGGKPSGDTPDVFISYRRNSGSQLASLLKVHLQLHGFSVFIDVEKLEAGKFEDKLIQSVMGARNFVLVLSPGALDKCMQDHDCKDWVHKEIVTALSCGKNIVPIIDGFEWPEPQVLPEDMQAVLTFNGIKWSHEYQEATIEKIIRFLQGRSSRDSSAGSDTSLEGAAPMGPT
# [14] = hESC survival regulators, cell-based (AID 493140; call rule not given here;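 also: cells exposed to compounds for four days before counting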); settings: human embryonic stem cell survival screen; stronger effect = higher value
# [15] = LFS_MB_P medulloblastoma growth inhibition, cell-based, chromothripsis tumors, cisplatin or BGB combos (AID 1671449; in the data active = inhibition above about 80%;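 also: cells exposed for 96 hours; 0% = vehicle DMSO and 100% = killing by high DMSO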); settings: LFS_MB_P medulloblastoma cells
# [16] = HDN33 neuroblastoma growth inhibition, cell-based, chromothripsis tumors, cisplatin or BGB combos (AID 1671450; in the data active = inhibition above about 80%;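 also: cells exposed to compound for four days; 0% = vehicle DMSO and 100% = cell killing by high DMSO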); settings: HDN33 neuroblastoma cells, stronger effect = higher value
# [17] = ICB984 medulloblastoma cell growth inhibition, synergistic combos for chromothripsis tumors, cisplatin or BGB combos (AID 1671451; call rule not given here;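 also: cells exposed for 96 hours before readout; 0% = vehicle DMSO and 100% = killing by high DMSO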); settings: ICB984 medulloblastoma cells, drug combinations, stronger effect = higher value
# [18] = HTB85 osteosarcoma cell growth inhibition, synergistic combos for chromothripsis tumors, BGB or cisplatin IC20 combos (AID 1671453; in the data active = inhibition above about 80%;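 also: cells exposed for 96 hours before readout; 0% = vehicle DMSO and 100% = high DMSO killing control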); settings: HTB85 osteosarcoma cells, drug combinations, stronger effect = higher value
# [19] = MDA-MB-436 breast carcinoma cell growth inhibition, synergistic combos for chromothripsis tumors, BGB or cisplatin combos (AID 1671458; call rule not given here;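 also: cells exposed for 96 hours; 0% = vehicle DMSO and 100% = killing by high DMSO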); settings: MDA-MB-436 breast carcinoma growth inhibition, drug combinations, stronger effect = higher value
# [20] = measured here: epithelial PC-3E GFP cell survival
# [21] = measured here: mesenchymal TEM4-18 mCherry cell survival
# [22] = stronger effect = lower value, cell number ratio, induced over uninduced
# [23] = measured here: relative caspase fold change +Dox/-Dox
# [24] = measured here: total cells with miR-34 induction, stronger effect = lower value
# [25] = measured here: total cells without miR-34 induction
# [26] = MELAS cybrid survival, CellTiter-Glo 48 h, stronger effect = higher value
# [27] = Rieske KO mouse fibroblast survival, CellTiter-Glo 72 h
compound,measurement,setting,value
CC[N+](CC)(CC(=O)Nc1c(C)cccc1C)Cc1ccccc1,parasite load remaining,[1],117% (inactive) and 51.1% (inactive)
same,viability,[1],146% and 98%
same,nuclear beta-catenin stimulation,[2]; at 10 µM,-0.3% (inactive)
same,nuclear beta-catenin stimulation,"[2]; stimulation, at 2 µM",6.8%
same,insulin secretion stimulation,[3],-0.4% (inactive)
same,viability decrease,[4],-6.6% (inactive)
same,tube area decrease,[5],-5.6% (inactive)
same,GLP1 secretion stimulation,[6],1.3% (inactive)
same,inhibition of viability,[7],-21.2% (inactive)
same,viability decrease (inhibition),[8],14.9% (inactive)
same,viability decrease (inhibition),[9],-2.15% (inactive)
same,red/green cell ratio (normalised),[10],1.59 (inactive)
same,normalised cell number,[10]; [20],1.01
same,normalised cell number,[10]; [21],1.61
same,fold change,[11]; [22],0.914 (inactive) and 0.932 (inactive)
same,fold change,[11]; [23],0.77 and 5.58
same,cell count,[11]; [24],8020 and 13200
same,cell count,[11]; [25],8770 and 14200
same,z-score,[12]; [26],-0.589 (inactive)
same,z-score,[12]; [27],-0.906
same,remaining NAD,[13],10 nM (inactive)
O=C(CCCN1CCC(O)(c2ccc(Br)cc2)CC1)c1ccc(F)cc1,survival,[14],1.83 (inactive)
same,parasite load remaining,[1],37.2% (inactive) and 72.5% (inactive) and 17.9% (inactive)
same,viability,[1],92.9% and 75.9% and 90.4%
same,nuclear beta-catenin stimulation,[2]; at 10 µM,10.3% (inactive)
same,nuclear beta-catenin stimulation,"[2]; stimulation, at 2 µM",1.8%
same,insulin secretion stimulation,[3],5.6% (active)
same,viability decrease,[4],-4.9% (inactive)
same,tube area decrease,[5],24.2% (inactive)
same,GLP1 secretion stimulation,[6],2.1% (inactive)
same,inhibition of viability,[7],46.1% (inactive)
same,viability decrease (inhibition),[8],93.1% (active)
same,viability decrease (inhibition),[9],54.3% (active)
same,red/green cell ratio (normalised),[10],0.73 (inactive)
same,normalised cell number,[10]; [20],1.27
same,normalised cell number,[10]; [21],0.93
same,fold change,[11]; [22],0.861 (inactive) and 0.851 (inactive)
same,fold change,[11]; [23],1.31 and 4.03
same,cell count,[11]; [24],8070 and 10200
same,cell count,[11]; [25],9380 and 12000
same,z-score,[12]; [26],0.333 (inactive)
same,z-score,[12]; [27],0.0415
same,remaining NAD,[13],10 nM (inactive)
Nc1ccc2cc3ccc(N)cc3nc2c1,nuclear beta-catenin stimulation,[2]; at 10 µM,164% (active)
same,nuclear beta-catenin stimulation,"[2]; stimulation, at 2 µM",9.1%
same,insulin secretion stimulation,[3],24% (active)
same,viability decrease,[4],42% (active)
same,tube area decrease,[5],-95.9% (inactive)
same,GLP1 secretion stimulation,[6],11.8% (inactive)
same,inhibition of viability,[7],104% (active)
same,viability decrease (inhibition),[8],106% (active)
same,viability decrease (inhibition),[9],45.9% (active)
same,red/green cell ratio (normalised),[10],0.58 (inactive)
same,normalised cell number,[10]; [20],0.74
same,normalised cell number,[10]; [21],0.43
same,fold change,[11]; [22],0.846 (inactive) and 0.958 (inactive)
same,fold change,[11]; [23],0.821 and 1.18
same,cell count,[11]; [24],1150 and 2160
same,cell count,[11]; [25],1360 and 2260
same,z-score,[12]; [26],2.13 (active)
same,z-score,[12]; [27],-2.97
same,remaining NAD,[13],10 nM (inactive)
same,inhibition,"[15]; at 0.5 µM, stronger effect = higher value",-32.2% (inactive)
same,inhibition,"[15]; measured here: combination with BGB IC20, at 0.005 µM",13.5%
same,inhibition,"[15]; measured here: combination with BGB IC40, at 0.005 µM",-11.3%
same,inhibition,"[15]; measured here: combination with BGB IC40, at 0.05 µM",22.5%
same,inhibition,"[15]; measured here: combination with cisplatin, at 0.5 µM, stronger effect = higher value",-47.3%
same,inhibition,"[15]; measured here: combination with cisplatin, at 5 µM, stronger effect = higher value",91.6%
same,inhibition,"[16]; BGB combo, at 5 µM",96.4%
same,inhibition,[16]; at 0.5 µM,-6.06% (inactive)
same,inhibition,"[16]; cisplatin combo, at 5 µM",99.6%
same,inhibition,"[16]; measured here: with BGB IC20 combination, at 0.5 µM",5.24%
same,inhibition,"[16]; measured here: with cisplatin IC20 combination, at 0.5 µM",-17.9%
same,inhibition,"[16]; single agent, at 5 µM",97.6%
same,inhibition,"[17]; BGB IC20 combo, at 0.005 µM",-22.1%
same,inhibition,"[17]; BGB IC40 combo, at 0.005 µM",-20.5%
same,inhibition,"[17]; BGB IC40 combo, at 0.05 µM",98.8%
same,inhibition,[17]; at 0.5 µM,-20.2% (inactive)
same,inhibition,"[17]; cisplatin combo, at 0.05 µM",98.8%
same,inhibition,"[17]; cisplatin combo, at 0.5 µM",-22.1%
same,inhibition,"[17]; cisplatin combo, at 5 µM",-11.1%
same,inhibition,"[17]; measured here: 5 uM single agent, at 5 µM",-9.35%
same,inhibition,[18]; at 0.5 µM,-33.1% (inactive)
same,inhibition,"[18]; measured here: with BGB IC20, at 0.5 µM",-40.6%
same,inhibition,"[18]; measured here: with BGB IC20, at 5 µM",79.3%
same,inhibition,"[18]; measured here: with cisplatin IC20, at 0.5 µM",-43.3%
same,inhibition,"[18]; measured here: with cisplatin IC20, at 5 µM",99.3%
same,inhibition,"[18]; single agent, at 5 µM",84.4%
same,inhibition,[19]; at 0.5 µM,7.24% (inactive)
same,inhibition,"[19]; measured here: BGB combination, at 0.5 µM",-0.519%
same,inhibition,"[19]; measured here: BGB combination, at 5 µM",92.2%
same,inhibition,"[19]; measured here: cisplatin combination, at 0.5 µM",-19.4%
same,inhibition,"[19]; measured here: cisplatin combination, at 5 µM",97.5%
